Measurements: PubChem BioAssay (NCI)
The panel holds about 83,000 compounds, 20% with a hit somewhere; the sample as a whole holds those more often.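 Cells were grown in 96-well plates and exposed to the test compound at a single concentration for 48 hours; results are reported as percent growth, with values below 10 considered active.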 Values without a mark were called inactive. Active and inactive are the calls of the source.

Legend:
Experiment in all cases: NCI-60 one-dose screen, 48 h (100 = growth as untreated, 0 = no growth, -100 = all killed)
Conditions in all cases: 10 µM unless noted
[1] = test system: SR leukemia
[2] = test system: RPMI-8226 leukemia
[3] = test system: OVCAR-8 ovarian
[4] = test system: OVCAR-5 ovarian
[5] = test system: OVCAR-4 ovarian
[6] = test system: SK-OV-3 ovarian
[7] = test system: IGROV1 ovarian
[8] = test system: OVCAR-3 ovarian
[9] = test system: HS 578T breast
[10] = test system: NCI/ADR-RES ovarian
[11] = test system: T-47D breast
[12] = test system: BT-549 breast
[13] = test system: MDA-MB-435 melanoma
[14] = test system: MCF7 breast
[15] = test system: HCT-116 colon
[16] = test system: HCC-2998 colon
[17] = test system: KM12 colon
[18] = test system: SW-620 colon

Compound	growth [1]	growth [2]	growth [3]	growth [4]	growth [5]	growth [6]	growth [7]	growth [8]	growth [9]	growth [10]	growth [11]	growth [12]	growth [13]	growth [14]	growth [15]	growth [16]	growth [17]	growth [18]
COc1cccc(-c2ccc3c(c2)NC(=O)/C3=C\c2ccc[nH]2)c1	8.43% (active)	17.5%	74.2%	53.2%	54.7%	58.9%	29.7%	12.7%	56.4%	40.4%	13.6%	36.6%	8.7% (active)	11.3%	23.5%	25.4%	9.35% (active)	
CCNC(=O)Oc1ccc(/C(=C(\C)c2ccccc2)c2ccc(OCCCN(C)C)cc2)cc1	10.2%	66.6%	86.5%	81.4%	84.4%	80.7%	87.5%	85.3%	57%	81.6%	45.6%		69.6%	27%	48.8%	67.9%	65.8%	94.5%
Nc1c(C(=O)Nc2cccc3cnccc23)sc2nc3c(cc12)C(=O)CCC3	59.5%	88.9%	100%	107%	102%	96.5%	87.9%	93.4%	84.3%	102%	105%		7.12% (active)	53.8%	86%	97.4%	71.5%	79.4%
[O-][n+]1c(Cl)cc(Cl)c2ccccc21	89.2%	95%	87.4%	101%	101%	94.4%	104%	93.7%	92.2%	101%	97.7%		101%	97.4%	103%	104%	95.1%	107%
CC(=O)Oc1ccc(/C=N/NC(N)=S)nc1	27.9%	88.7%	46.3%	110%	56%	88%	92.3%	68%	127%	41.9%	52%	32.7%	87%	18.4%	70.1%	55%	76.5%	
Cc1c(C(=O)NCCC(=O)NO)sc2ncnc(Nc3ccc(F)c(Cl)c3)c12	111%	110%	101%	108%	109%	129%	106%	107%	103%	101%	107%		102%	95.2%	107%	105%	104%	101%
O=C(CCN1CCCC1)Nc1ccc2c(NCCCc3ccccc3)c3ccccc3nc2c1	-22.3% (active)	-36.6% (active)	9.97% (active)	32.1%	-18.6% (active)	13%	11.7%	-70.7% (active)	27.4%	91.2%	11.6%		-87.8% (active)	-44.3% (active)	-63.5% (active)	2.16% (active)	-10% (active)	-63.3% (active)
COc1ccc(C(=O)NNc2nc(Cl)nc(N3CCN(C(c4ccccc4)c4ccccc4)CC3)n2)cc1	-29.6% (active)	84.2%	34.1%	96.9%	20.5%	101%	-59.7% (active)	-71.5% (active)	67.1%	50%	85.5%	52.2%	90.6%	89.3%	9% (active)	-10.7% (active)	92.4%	
c1ccc(-c2c(-c3ccccc3)[n+](Cc3ccc4ccccc4c3)c(-c3cccc4ccccc34)n2Cc2ccc3ccccc3c2)cc1	-36.5% (active)	-38.7% (active)	-44.4% (active)	-47.8% (active)	-81% (active)	-50.3% (active)	-71.4% (active)	-88% (active)	-26.9% (active)	-18.9% (active)	-73.4% (active)		-58.6% (active)	-15% (active)	-74.4% (active)	-74.5% (active)	-77.7% (active)	-66.1% (active)
COc1cc(C2=C(c3cn(C)c4ccccc34)COC2=O)cc(OC)c1OC	8.24% (active)	15.2%	24.8%	17.3%	21.4%	28.3%	11.1%	-13.8% (active)	-6.29% (active)	13%	22.6%		-59.5% (active)	14.8%	1.75% (active)	0.901% (active)	13.2%	13.7%
Cc1ccc(C(=O)/C(=C\c2ccc([N+](=O)[O-])cc2)S(=O)Cc2ccc(F)cc2)cc1 (configuration not stated)	7.86% (active)	-21.3% (active)	12.5%	37.3%	30.6%	102%	-16.8% (active)	9.09% (active)	21.9%	26.8%	-26.6% (active)	-0.818% (active)	45.5%	7.88% (active)	-70.7% (active)	22.8%	19.4%	
